# Assay outcomes: PubChem, several laboratories
# Rows were chosen to be rich in hits. Some 1.4% of all compounds tested hit in one or more screens of this group.
# EBV gp42 block: Epstein-Barr virus gp42 inhibitors, primary screen, biochemical, uHTS, fluorescence polarization; Glycoprotein 42 (Epstein-Barr virus (strain AG876)), Q1HVG2; Fluorescence polarization binding assay, mP read-out; inhibition, % (tested at 21.74 µM); 220,000 compounds, 0.42% hits; AID 1085, 2008; in the data active = inhibition above about 50%
# Target sequence (Q1HVG2 whole entry, looked up): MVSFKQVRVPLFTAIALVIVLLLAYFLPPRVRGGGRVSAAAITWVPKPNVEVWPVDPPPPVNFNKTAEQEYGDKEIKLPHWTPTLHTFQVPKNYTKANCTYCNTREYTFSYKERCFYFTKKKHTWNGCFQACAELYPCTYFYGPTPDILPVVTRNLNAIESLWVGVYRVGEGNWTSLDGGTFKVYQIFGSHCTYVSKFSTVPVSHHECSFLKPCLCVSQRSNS
# E coli Lon inh: inhibitors of E. coli Lon protease, primary screen, biochemical, fluorescence polarization. purified E. coli Lon protease. inhibition, % at 7.94 µM. AID 602123, 2011. 360,000 compounds, 0.42% hits. P0A9M0; in the data active = inhibition above about 13%, passing the limit was not always enough;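 also: 0% = enzyme with probe and DMSO and 100% = no enzyme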
# GLD-1 TGE inh: GLD-1/TGE RNA complex disruptors, primary screen, biochemical, fluorescence polarization; purified GLD-1 + fluorescein TGE RNA; inhibition, % at 5.96 µM; 320,000 compounds, 0.44% hits; AID 2280, 2010;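 active = percent inhibition above a per-plate cutoff, the plate mean of test compounds plus 3 SD, cut at about 30% in these data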;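 also: 0% = DMSO wells with GLD-1 and probe and 100% = wells lacking GLD-1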
# MCL1-BIM inh: inhibitors of MCL1 binding to BIM-BH3, primary screen, biochemical, fluorescence polarization; Induced myeloid leukemia cell differentiation protein Mcl-1 (Homo sapiens), Q07820; GST-MCL1 / FITC-Bim-BH3 fluorescence polarization; inhibition, % at 10.9 µM; 320,000 compounds, 0.68% hits; AID 2057, 2009;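 active = inhibition above the mean inhibition of all tested compounds plus 3 SD, set per campaign, cut at about 40% in these data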;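 also: 0% = DMSO wells and 100% = unlabeled Bim-BH3 peptide control; higher means more loss of mP so more displacement of Bim peptide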
# BCLXL inh: inhibitors of human Bcl-xL, primary screen, biochemical, fluorescence polarization, HTS | GST-Bcl-xL / FITC-Bim BH3 peptide fluorescence polarization | AID 2129, 2009 | Bcl-2-like protein 1 (Homo sapiens), Q07817 | inhibition, % at 10.9 µM | 320,000 compounds, 0.7% hits;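 active = inhibition above the mean of all tested compounds plus 3 SD, cutoff set per campaign, cut at about 30% in these data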;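 also: 0% = DMSO wells and 100% = unlabeled Bim-BH3 peptide competitor; inhibitors lower millipolarization by displacing the labeled peptide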
# Target sequence (Q07817 whole entry, looked up): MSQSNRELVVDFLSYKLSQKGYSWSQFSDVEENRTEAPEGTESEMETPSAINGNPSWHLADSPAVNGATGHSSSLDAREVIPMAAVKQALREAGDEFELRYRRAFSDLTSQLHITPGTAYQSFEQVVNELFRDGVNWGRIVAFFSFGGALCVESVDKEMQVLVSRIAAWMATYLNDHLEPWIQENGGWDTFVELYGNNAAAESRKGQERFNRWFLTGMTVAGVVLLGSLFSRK
# MEX-5 binding: MEX-5 zinc finger RNA-binding disruptors – biochemical, C. elegans, fluorescence polarization, MLPCN library, primary screen; Zinc finger protein mex-5 (Caenorhabditis elegans), Q9XUB2; activity score (negative = inhibition of binding), % at 10 µM; MEX-5/FITC-TCR2 RNA binding; hits give low values; AID 1832, 2009; 300,000 compounds, 0.38% hits;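 active = inhibition past about -25% in most replicates, and total fluorescence under double the plate's negative control median, limit read from the data; inconclusive = replicates evenly split on the limit, or fluorescence at least double controls; inactive = too little inhibition in most replicates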;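 also: 0% = DMSO and -100% = 5 µM competing unlabeled TCR2 RNA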
# Bcl-xL conf: Bcl-xL inhibitors blocking Bim BH3 binding, confirmation, counter-screen for MCL1 inhibitor project, biochemical, fluorescence polarization; shares compounds with MCL1-BIM inh; GST-Bcl-xL / FITC-Bim BH3 peptide FP binding; inhibition, % at 10.9 µM; 1,700 compounds, 54% hits;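 active = inhibition above a cutoff equal to the mean inhibition of all tested compounds plus 3 SD, cut at about 30% in these data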;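 also: 0% = DMSO wells and 100% = unlabeled Bim BH3 control peptide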
# MCL1 BIM confirm: inhibitors of MCL1 binding to BIM-BH3, confirmation, biochemical, fluorescence polarization, triplicate | AID 2168, 2009 | GST-MCL1 / FITC-Bim-BH3 fluorescence polarization | 1,700 compounds, 61% hits | shares compounds with MCL1-BIM inh | inhibition, % at 10.9 µM;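 active = inhibition above the average of all tested compounds plus 3 SD, cut at about 40% in these data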;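 also: 0% = DMSO wells and 100% = unlabeled Bim-BH3 control peptide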
# GLD1 RNA confirm: GLD-1/TGE RNA binding inhibitors, retest, confirmation, biochemical, fluorescence polarization, triplicate. shares compounds with GLD-1 TGE inh. GLD-1/FL-TGE RNA fluorescence polarization. inhibition, % at 5.96 µM. 550 compounds, 10% hits;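 active = average inhibition across triplicates above the hit cutoff set in the primary screen, cut at about 32% in these data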;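 also: 0% = GLD-1 with RNA probe and DMSO and 100% = wells lacking GLD-1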
# eLon confirm: E. coli Lon protease inhibitor retest, confirmation, biochemical, fluorescence polarization. shares compounds with E coli Lon inh. purified E. coli Lon. inhibition, % at 7.94 µM. 1,400 compounds, 31% hits; in the data active = inhibition above about 16%;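 also: 0% = enzyme with probe and DMSO and 100% = no enzyme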
# The depositor's hits bear a star; ? = inconclusive; · = no result given; + = active, no number.
SMILES,EBV gp42 block,E coli Lon inh,GLD-1 TGE inh,MCL1-BIM inh,BCLXL inh,MEX-5 binding,GLD1 RNA confirm,others
CCOc1cc(-c2ccc(N)c(OCC)c2)ccc1N,145.5*,51.6*,126.8*,174.0*,148.2*,·,·,Bcl-xL conf=134.1*;MCL1 BIM confirm=183.1*;eLon confirm=98.2*
CC(=O)c1c(O)cc(O)c(C(C)=O)c1O,-22.6,-0.7,23.3,21.0,21.7,-7.3,·,
S=C(Nc1ccc(N2CCOCC2)cc1)Nc1ccc2nc(-c3ccco3)c(-c3ccco3)nc2c1,110.8*,43.1*,129.4*,+,187.9*,-1.2,·,Bcl-xL conf=117.6*;MCL1 BIM confirm=149.9*;eLon confirm=84.5*
CCc1cc(C(=O)Nc2ccc(OC)nc2)sc1C,·,50.5*,84.6*,118.1*,111.2*,-58.2*,·,Bcl-xL conf=108.4*;MCL1 BIM confirm=130.4*;eLon confirm=4.6
CCN1CC=C2C(C#N)=C(N)C(C#N)(C#N)[C@H](c3cccc(OC)c3OC)[C@H]2C1,·,36.4*,113.5*,150.6*,136.1*,·,·,Bcl-xL conf=51.7*;MCL1 BIM confirm=65.0*;eLon confirm=13.7
CCN(CC)CCCC(C)NC(=O)c1ccc(C(F)(F)F)cc1 (stereo not given),-22.2,4.5,-3.1,0.1,9.5,-2.2,·,
Cc1cc2cc(CNC(=O)c3ccco3)ccc2n1C,-5.2,14.5*,34.0*,41.4*,38.5*,-0.2,2.9,eLon confirm=13.8
CCn1cc(S(=O)(=O)N2CCCC2)cn1,·,-3.4,-2.5,1.0,-4.0,-1.2,·,
CC(C)CC1COC(=O)N1 (stereo not given),·,3.4,6.7,0.4,-0.2,0.9,·,
c1cc2c3c(cccc3c1)C(N1CCOCC1)=N2,33.8,31.9*,45.3*,30.6,29.2,-19.4,32.0*,eLon confirm=27.7*
CC(=O)Nc1cccc(C(=O)NC2CCCc3c2cnn3-c2cc(C)cc(C)c2)c1 (stereo not given),·,-12.2,57.7*,-5.2,-5.8,0.5,1.2,
Clc1ccccc1C1=CC(c2ccco2)n2ncnc2N1 (stereo not given),12.8,31.4*,20.8,50.3*,49.3*,-9.0,·,Bcl-xL conf=34.5*;MCL1 BIM confirm=44.1*;eLon confirm=-3.6
CCN(C(=O)c1coc(=O)c(Br)c1)c1ccc2c(c1)OCO2,32.3,20.6*,17.6,61.8*,58.3*,-12.1,·,Bcl-xL conf=109.8*;MCL1 BIM confirm=122.5*;eLon confirm=4.3
CCC(C)(C)NC(=O)C(c1ccccn1)N(C(=O)c1csnn1)c1ccc(C)cc1 (stereo not given),-16.4,-3.4,3.5,-2.1,-1.7,-0.7,·,
Clc1ccc(C2=CC(c3ccco3)n3ncnc3N2)cc1 (stereo not given),80.5*,138.8*,140.7*,+,189.4*,-91.2*,·,Bcl-xL conf=51.3*;MCL1 BIM confirm=75.8*;eLon confirm=74.7*
CN1CC=C2C(C#N)=C(N)C(C#N)(C#N)[C@H](c3cccc(Cl)c3)C2C1 (stereo not given in full),58.5*,23.4*,78.8*,115.5*,104.4*,-59.3*,·,Bcl-xL conf=31.1*;MCL1 BIM confirm=36.1;eLon confirm=16.7*
COc1cc(NC(=O)Cc2nn(C)c(=O)c3ccccc23)cc(OC)c1OC,-18.7,3.0,-3.3,4.7,3.5,-2.8,·,
CC(=O)c1c(C)[nH]c(C(=O)OCC(=O)Nc2cc(Cl)ccc2[N+](=O)[O-])c1C,-17.3,7.5,34.2*,7.6,1.6,2.1,6.8,
COc1ccc(OC)c(NC(=O)Cc2nn(C)c(=O)c3ccccc23)c1,-17.2,16.0*,2.2,2.2,-0.6,-1.5,·,eLon confirm=-1.9
O=C(c1ccccc1)c1c2c(cc3sc4ccccc4[n+]13)-c1cccc3cccc-2c13,32.3,+,54.7*,116.3*,95.0*,·,·,Bcl-xL conf=62.3*;MCL1 BIM confirm=70.7*;eLon confirm=+
O=C(CNC(=O)c1ccc(Cl)cc1Cl)OCN1C(=O)c2ccccc2C1=O,·,-2.9,0.2,-1.2,-0.7,4.4,·,
Clc1ccccc1/C=N/NC1=Nc2cccc3cccc1c23,42.8,31.9,48.3*,15.4,23.3,-4.8,22.1,
CCOc1ccccc1N1C(=O)c2ccc(S(=O)(=O)c3ccc(C(=O)O)cc3)cc2C1=O,·,-7.0,-7.1,0.9,0.7,-1.3,·,
NC(=O)c1cc2c3ccccc3ccn2c1-c1ccccc1,4.7,25.3*,50.7*,59.4*,50.4*,-8.9,·,Bcl-xL conf=22.7;MCL1 BIM confirm=26.7;eLon confirm=18.2*
CC1CC=C2C(C#N)=C(N)C(C#N)(C#N)C(c3cccs3)C2C1 (stereo not given),51.7*,42.3*,69.5*,96.0*,91.5*,-30.7*,·,Bcl-xL conf=52.2*;MCL1 BIM confirm=67.9*;eLon confirm=16.3*
SMILES,EBV gp42 block,E coli Lon inh,GLD-1 TGE inh,MCL1-BIM inh,BCLXL inh,MEX-5 binding,GLD1 RNA confirm,others
COc1ccc(-c2cc(C(=O)OCC(=O)c3c(N)n(C)c(=O)n(C)c3=O)c3ccccc3n2)cc1,-20.7,-9.4,-0.7,3.4,-0.1,-3.9,·,
CCOC(=O)c1ccc(NC(=S)NCCc2ccc(F)cc2)cc1,13.7,-6.9,-4.1,2.9,-1.2,1.3,·,
CC[C@@]1(O)C(=O)OCc2c1cc1n(c2=O)Cc2cc3c(N)cccc3nc2-1,-3.5,-0.4,-2.7,16.3,6.9,-3.9,·,
Cc1cc[n+]2n1CC(O)C2 (stereo not given),-23.6,-0.7,-1.6,5.3,5.4,0.1,·,
O=C(NCc1ccccn1)Nc1ccccc1C(F)(F)F,·,-6.9,-1.6,-6.9,2.2,-2.6,·,
CC(C)Cc1nc(N2CCN(C(=O)C(C)C)CC2)c(C#N)c2c1CCC2,-8.1,-3.4,-0.5,-2.1,3.0,-1.3,·,
c1ccc(-c2csc(Nc3ccc4c(c3)OCO4)n2)cc1,·,4.2,·,·,·,·,·,
CN1CC=C2C(C#N)=C(N)C(C#N)(C#N)C(c3ccsc3)C2C1 (stereo not given),24.4,60.1*,70.2*,117.4*,105.9*,?,·,Bcl-xL conf=22.8;MCL1 BIM confirm=26.7;eLon confirm=31.5*
